In PubChem BioAssay (NCI) one finds growth data, which are given here for 40 molecules.

Values joined by “and” are separate entries in the source; they are usually repeats but may differ in a detail not shown here. Equal values may be shown once. About 83,000 compounds went through this panel and 20% of them were active in at least one assay; those are over-represented in the sample as a whole.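 In brief: 96-well plates, 48 h treatment, single concentration, percent growth endpoint.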 Active and inactive are the calls of the source. The calls were made as follows: active = growth percent below 10; inactive = the rest.

The assay has as its system MDA-MB-468 breast. The assay can be described thus: NCI-60 one-dose screen, 48 h (100 = growth as untreated, 0 = no growth, -100 = all killed). To be noted: 10 µM unless noted.
Take `Cn1ccc(Cc2cnc(N)s2)n1`: the growth was 103% (inactive).

Turning to `COc1cc(/C=C/c2cc(/C=C/c3ccc(O)c(OC)c3)n(C(=O)Nc3ccc(C)cc3)n2)ccc1O`, the growth was -29.1% (active).

On to `Cc1nn(-c2ccccc2)c(Oc2ccc(Cl)cc2)c1/C=N\N=c1/sc2ccccc2n1C`, for which the growth is 81.8% (inactive).

Turning to `O=C(NCc1ccccc1)c1cccc([N+](=O)[O-])c1`, the growth was 93.8% (inactive).

In the case of `CCN(CC)CCN1C(=O)c2c(c3c4ccccc4[nH]c3c3[nH]c4ccccc4c23)C1=O`, the growth was 89.2% (inactive).

On to `Clc1ccc(COc2ccc(Nc3ncnc4onc(-c5ccccc5)c34)cc2)cc1`, for which the growth was 78.5% (inactive).

Take `CCOC(=O)C1C(=O)C=C(c2ccccc2)CC1c1sc(N(C)Cc2ccccc2)nc1Cl` (stereo not given): the growth is 80.9% (inactive).

`CCCCCCCCN(CCCCCCCC)C(=O)CCl`: the growth is 79.9% (inactive).

In the case of `COc1cc(-c2cc3ncccc3c3nc(N)c4cccnc4c23)cc(OC)c1OC`, the growth is -3.2% (active).

With `CCN(CC)CCCNc1cccc2c(SCc3ccccc3)ccnc12`, the growth is 88.3% (inactive).

Take `C#CCN1C(=O)/C(=c2\sc3n(c2=O)C2C(NN=3)N(CC)C(=O)N2CC)c2ccccc21` (stereo not given): the growth was -26.9% (active).

Consider `O=C(Nc1cccc(Cl)c1)Nc1ncc(CCNc2ncnc3ccsc23)s1`, for which the growth is 6.87% (active).

`CC(c1ccc(-n2cccn2)cc1)c1cnc(N2CCc3ccc(C(N)=O)cc3C2)s1` (stereo not given): the growth was 30.1% (inactive).

As for `CC(=O)N1N=C(c2ccc(Nc3ccnc4cc(Cl)ccc34)cc2)CC1c1ccc(Cl)cc1` (stereo not given), the growth is 24.3% (inactive).

For `Cn1cc(-c2nc(-c3c[nH]c4ccccc34)cs2)c2cccnc21`, the growth was -12.5% (active).

Turning to `CCCSc1nc(Nc2ccc(/C(C)=N\NC(N)=S)cc2)c(C#N)c(-c2ccc(OC)cc2)n1`, the growth was 93.1% (inactive).

On to `Brc1ccc(Cn2nnnc2-c2ccn(-c3ccccc3)n2)cc1`, for which the growth is 71.5% (inactive).

For the molecule `COc1cc2c(cc1-c1c(C)noc1C)ncc1nc(C3CCCCC3)n([C@H](C)COC(F)F)c12`, the growth was 38.5% (inactive).

With `Cc1cc(N(CCCNc2ccnc3cc(Cl)ccc23)Cc2ccccn2)nc(N2CCCC2)n1`, the growth was 88.3% (inactive).

Turning to `NS(=O)(=O)c1ccc(-n2nc(-c3ccc(Cl)cc3)ccc2=O)cc1`, the growth is 56.9% (inactive).

For `CCN(CC)CCCOCCCNc1cc(OC)cc2cccnc12`, the growth was -6.79% (active).

Consider `CC(=O)CC[C@H]1C(=O)N[C@@H](C(C)C)C(=O)N[C@@H](Cc2cc(O)cc(F)c2)C(=O)N2CCC[C@H](N2)C(=O)O[C@H](/C(C)=C/C=C/C(=O)OC(C)(C)C)C/C=C/C=C/[C@H](O)[C@H](C)[C@H]1O`, for which the growth is 15.1% (inactive).

`COc1ccc(N)c(N)c1`: the growth was 84% (inactive).

As for `CC(=O)C(/C=N/C(N)=O)=C(/C)O`, the growth was 109% (inactive).

On to `Cn1nc(CC#N)c2c(=N)n(N)cnc21`, for which the growth is 106% (inactive).

For the molecule `CN1CCN(c2ccc(/C=N/Nc3nc4ccccc4c(=O)n3-c3ccccc3)cc2)CC1`, the growth was 90.8% (inactive).

Take `Cc1cccc(N2CCN(C3=C(Cl)C(=O)c4ncccc4C3=O)CC2)c1`: the growth is -66.6% (active).

On to `O=C(COc1cc(O)c2c(=O)cc(-c3ccccc3)oc2c1)Nc1ccccc1C(F)(F)F`, for which the growth was 67.6% (inactive).

Consider `O=C(c1ccc(F)c(F)c1Nc1ccc(I)cc1F)N1CC(O)([C@@H]2CCCCN2)C1`, for which the growth was 25.2% (inactive).

With `O=C(CCl)N(O)c1ccc(/C=C/c2ccccc2)cc1`, the growth is 25% (inactive) and 6.6% (active).

In the case of `CC[C@]12CC(C(=O)OC)=C3Nc4ccccc4[C@@]34CCN(C14)[C@@H]1c3cc4c(cc3O[C@@H]1[C@H]2O)NC1=C(C(=O)OC)C[C@@]2(CC)C3N(CC[C@@]143)C[C@H]1O[C@H]12` (stereo not given in full), the growth is -35.7% (active).

For `COc1ccc(C(=O)/C=C/c2cc(-c3cc(OC)c(OC)c(OC)c3)n[nH]2)cc1`, the growth was -66.1% (active).

As for `Cn1cc(-c2csc(-c3cn(CCOC(N)=O)c4ccccc34)n2)c2cccnc21`, the growth was 16.2% (inactive).

`Cc1cc(Cl)nc(N2CCN(CCNc3ccnc4cc(Cl)ccc34)CC2)n1`: the growth was 4.38% (active).

Consider `O=C(Nc1ccncc1)C(=O)c1cn(S(=O)(=O)c2ccc(Oc3ccccc3)cc2)c2ccccc12`, for which the growth was 55.4% (inactive).

`COc1ccccc1N1CCN(C(=S)Nc2ccccc2)CC1`: the growth was 97% (inactive).

With `C=C1C(=O)O[C@H]2[C@H]1CC/C(COC(=O)CSCSCC(=O)OC/C1=C/CC[C@@]3(C)O[C@H]3[C@H]3OC(=O)C(=C)[C@@H]3CC1)=C\CC[C@@]1(C)O[C@@H]21`, the growth was -14.2% (active).

Consider `N=C(N)c1ccc(-c2ccc(-c3cc(F)cc(F)c3)o2)nc1`, for which the growth was 85.3% (inactive).

Take `O=C1Nc2cc(-c3ccc(NS(=O)(=O)c4ccccc4)cc3)ccc2/C1=C/c1ccc[nH]1`: the growth was -7.8% (active).

Regarding `CC1=C(C)C(=O)C(Nc2ccc3c(c2)OCO3)=C(Br)C1=O`, the growth is 36.3% (inactive).
